Source: PubChem (National Center for Advancing Translational Sciences (NCATS))
IkB signaling – IkB Signaling | hit rate 0.04% among 110,000 | Potency, µM (titrated, usually from 57.1 µM), for the others: at the top dose IkBa stabilization activation | ABC-DLBCL IkBa-CBG/CBR dual luciferase ratio, 4 h; response scale: scaled: untreated 0%, proteasome inhibitor 100%; active = well fitted curve in the direction sought with a large enough effect in the signal ratio, not every such curve was filed as active; inconclusive = small, poorly fitted or top-dose-only effect, or a change in a side signal; the % refers to the signal ratio;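 also: potency is read from the fitted curve at half-maximal effect; the direction sought is a rising ratio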
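Curves were fitted separately to fusion (green), unfused (red) and ratio luminescence, then classed by r2, magnitude and activity. Cells: OCI-Ly3, 4 h compound plus doxycycline at 37C; 10 uM MG-132 defined full response.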
Imprint erasure – qHTS Assay for Compounds that Induce Erasure of Genomic Imprints. AID 1948, 2009. mouse ES Peg3-LacZ reporter, beta-gal luminescence, 40 h. Potency, µM (titrated, usually from 60.7 µM), for inactives: top-dose activity change, positive = activation, hits mostly activators. hit rate 0.02% among 110,000; also: potency is read from the fitted curve at half-maximal effect
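Each well holds 300 Peg3LacZ-Neo (maternal) female ES cells incubated 40 h at 37C, 5% CO2. LacZ is measured by BetaGlo luminescence, with AC50 and maximum efficacy derived from dose-response curves.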
p53ts 32C kill – qHTS Screen for Compounds that Selectively Target Cancer Cells with p53 Mutations: Cytotoxicity of p53ts Cells at the Permissive Temperature; H1299-p53A138V at 32C, ATP luminescence viability, 24 h; Potency, µM (series often up to 46.1 µM), inactives show at the top dose activity change, negative = cytotoxicity, usual class: cytotoxic; hit rate 0.93% among 130,000; AID 924, 2007;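 also: potency is read from the fitted curve at half-maximal effect; 0% = DMSO and -100% = full killing by reference compound; nearly all actives have a fitted effect of over 55% in size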
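Viability by ATPlite luminescence after 24 h compound treatment (up to 46 uM) at the permissive 32C. Cells are H1299 carrying p53 A138V. Scale runs from DMSO basal to 100 uM tamoxifen as full kill; AC50 from Hill fits.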
p53ts 39C kill – qHTS Screen for Compounds that Selectively Target Cancer Cells with p53 Mutations: Cytotoxicity of p53ts Cells at the Nonpermissive Temperature; H1299-p53A138V viability at 39C, ATP luminescence, 24 h; Potency, µM (series often up to 46.1 µM), for the others: at the top dose activity change, negative = cell killing, usual class: cytotoxic; hit rate 1.5% among 130,000; AID 902, 2007; also: potency is read from the fitted curve at half-maximal effect; % is scaled to controls: 0 for no effect and ±100 for the full control effect; nearly all actives have a fitted effect of over 55% in size
IMPase inh – qHTS Assay for Identifying the Cell-Membrane Permeable IMPase Inhibitors; Inositol monophosphatase 1 (Rattus norvegicus), P97697; CHO-M1 cells, IP1 accumulation, HTRF TR-FRET ratio; inhibition (IP1 accumulation), % at 46.1 µM; 120,000 tested, under 10 active; AID 901, 2007; active = well fitted curve in the direction sought with a large enough effect in the signal ratio, not every such curve was filed as active; inconclusive = small, poorly fitted or top-dose-only effect, or a change in a side signal; inactive = no such curve, though single readings can be large or run the other way; the % refers to the signal ratio;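 also: cells stimulated with carbachol in lithium chloride buffer; plate controls were DMSO basal wells for no effect and reference inhibitor wells for full effect; higher means more IMPase inhibition seen as more IP1 and lower FRET ratio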
Target sequence (P97697 whole entry, looked up): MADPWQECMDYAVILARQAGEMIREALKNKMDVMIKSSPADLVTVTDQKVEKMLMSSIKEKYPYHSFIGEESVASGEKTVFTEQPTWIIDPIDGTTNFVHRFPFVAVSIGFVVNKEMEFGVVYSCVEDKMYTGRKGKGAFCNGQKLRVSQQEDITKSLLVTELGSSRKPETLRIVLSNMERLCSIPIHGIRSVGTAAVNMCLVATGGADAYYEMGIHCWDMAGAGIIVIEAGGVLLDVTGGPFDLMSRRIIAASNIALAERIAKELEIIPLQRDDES
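Cellular IMPase inhibition is scored as a rise in cytosolic IP1, detected by competitive TR-FRET between d2-labelled IP1 and a europium anti-IP1 antibody. M1-expressing CHO cells were stimulated with carbachol for 30 min at 37C, with lithium (50 mM LiCl) present in the buffer.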
Luciferase inh – qHTS Assay for Inhibitors of Firefly Luciferase | purified firefly luciferase, luminescence, 8 min | Potency, µM (doses to about 57.1 µM), without a hit: at the top dose activity change, negative = inhibition, most hits filed as inhibitors | hit rate 2.2% among 72,000 | AID 411, 2009; also: potency is read from the fitted curve at half-maximal effect; % is scaled to controls: 0 for no effect and ±100 for the full control effect; nearly all actives have a fitted effect of over 40% in size
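qHTS concentration-response profiling: light output of P. pyralis luciferase with luciferin and 10 uM ATP, imidazole buffer pH 7.2. Read by luminescence after 8-min room-temperature incubation.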
Starred values were filed as active, the others as inactive; u = inconclusive; x = no result given; [ ] = another dose, or the depositor's remark. The sample as a whole holds a higher share of hits than the screen did. Unless noted, calls follow the shape of the dose curve; as a rule, active = well fitted curve in the direction sought with a large enough effect; inconclusive = small, poorly fitted or top-dose-only effect, or another doubt; inactive = no such curve, though single readings can be large; an effect the other way counts as inactive or inconclusive.

SMILES	IkB signaling	Imprint erasure	p53ts 32C kill	p53ts 39C kill	IMPase inh	Luciferase inh
Cc1cc(N2CCCCC2)n2ncc(-c3ccccc3)c2n1	4%	-25%	13µM*	u	8	4µM*
COc1cccc(-c2nc(-c3ccc(Br)o3)no2)c1	4%	-10%[10.9 µM]	u	13µM*	x	x
Cc1cccc(-n2ncc3c(Nc4c(C)cc(C)cc4C)ncnc32)c1	u	-13%[10.9 µM]	11%	-2%	x	x
COc1cc(NC(=O)c2cc(-c3ccc(Cl)c(Cl)c3)on2)cc(OC)c1OC	11%	-10%[10.9 µM]	-26%	20µM*	x	x
CCCN(CCC)S(=O)(=O)c1ccc(C(=O)Nc2nnc(CSC)o2)cc1	5%	-21%	-26%	u	1	1%
O=S(=O)(c1cccc2c(I)cccc12)N1CCCNCC1	-12%	-7%	-21%	u	-19	-11%
O=C(c1csnn1)N1CCC2(CC1)CN(C(c1ccccc1)c1ccccc1)C2	1%[11.4 µM]	x	-4%	-3%	x	-1%[11.4 µM]
Cc1cc(N2CCOCC2)n2ncc(-c3ccccc3)c2n1	x	x	x	x	-2	x
COc1ccc(-n2c(=O)c3c(C)c(C)sc3n(CC(=O)NCc3ccc(C)cc3)c2=O)c(OC)c1	3%	11%[10.9 µM]	0%	-11%	x	x
Cc1ccc(S(=O)(=O)O[C@H]2C[C@@H](C(C)(C)C)CC[C@@H]2c2ccccc2)cc1	2%[11.4 µM]	x	1%[9.22 µM]	0%[9.22 µM]	x	0%[11.4 µM]
CC(=O)Nc1ccc(-c2nc3ccc(Cl)cc3[nH]2)cc1	x	-45%	u	u	8	x
O=C(CSc1nnnn1C1CCCC1)c1ccc2c(c1)OCCO2	1%	-20%	u	-9%	5	7.9µM*
Cc1nnc(NC(=O)c2sc3ccccc3c2Cl)s1	u	-52%	1.3µM*	0.63µM*	-7	2µM*
COc1ccc(C(=O)Nc2nc3ccccc3[nH]2)cc1OC	u	-41%	u	u	2	25µM*
O=C(O)/C=C\C(=O)N1Cc2cc3ccccc3nc2C1	0%[11.4 µM]	-14%[10.9 µM]	3%[9.22 µM]	14%[9.22 µM]	x	0%[11.4 µM]
COc1ccc2c(c1OC)C(=O)N(c1cccc(C(F)(F)F)c1)C2	0%	-20%	u	u	0	13µM*
Cc1ccccc1N=C1Nc2ccccc2CS1	1%	-75%	u	u	-2	25µM*
CC(C)=CC(=O)Nc1ccc(Br)cc1	-1%	-59%	-24%	-15%	-4	20µM*
Cc1ccc(NC(=O)Cc2coc3c(C)c(C)ccc23)c(C)c1	0%	-7%[10.9 µM]	-3%	-6%	x	x
Cc1ccc(C)c(N2CCN(CCCNC(=O)c3cnn(-c4ccc(F)cc4)c3C3CCN(C(=O)OC(C)(C)C)CC3)CC2)c1	u	-5%[10.9 µM]	u	25µM*	x	x
S=C=Nc1cccc(NC(=S)NCCCCNC(=S)Nc2cccc(N=C=S)c2)c1	x	-6%	6%	2%	x	x
CSc1ccccc1NC(=O)COc1ccc(Cl)cc1Cl	x	x	x	x	3	x
O=c1cc(-c2ccccc2O)oc2ccc3ccccc3c12	20%[11.4 µM]	-97%	2.5µM*	2µM*	-6	0.5µM*
C=CCOc1c(CNc2nccs2)cccc1OCC	2%	-21%	u	u	1	13µM*
Cc1cc(C(=O)CNCc2ccco2)c(C)n1-c1ccc(F)cc1	u	-16%	u	u	-14	25µM*
SMILES	IkB signaling	Imprint erasure	p53ts 32C kill	p53ts 39C kill	IMPase inh	Luciferase inh
CN1C[C@@H](C(=O)N[C@]2(C)O[C@]3(O)[C@H]4CCCN4C(=O)[C@H](Cc4ccccc4)N3C2=O)C[C@H]2c3cccc4[nH]cc(c34)C[C@@H]21	-7%	x	10%	6%	6	2%
O=C(NCCc1ccccc1)c1ccc2c(c1)nc1n2CCOC1	-3%	-25%[10.9 µM]	13µM*	10µM*	x	x
CCCCC(=O)N(Cc1ccc(-c2ccccc2-c2nn[nH]n2)cc1)C(C(=O)O)C(C)C (stereo unspecified)	x	-20%	13%	11%	x	x
COc1cc(/C=C/C(=O)O)cc(OC)c1OC	x	14%	-7%	2%	x	x
COc1cc(NS(=O)(=O)c2ccc(C)cc2)c2ncccc2c1	1.3µM*	-24%	8%	-21%	1	1%
COc1ccccc1Cn1c(-c2ccco2)nc2nc3ccccc3nc21	6%	-1%	-9%	-13%	x	3.2µM*
COc1nc(C)ccc1-c1noc(-c2ccco2)n1	-3%	-67%	13µM*	13µM*	-2	7.9µM*
COc1cc2c(C=O)c3c4c(cc(OC)c(OC)c4c2cc1OC)CCN3C	x	-19%	u	16µM*	8	x
COCCNC(=O)c1cc(-c2cccc(OC)c2)on1	u	-58%	u	u	7	u
CCCCCn1c(=N)n(CC(O)COc2ccccc2OC)c2ccccc21 (stereo unspecified)	u	5%	u	20µM*	14	2%
CC[C@H]1C(c2cccc(Cl)c2)=NN(c2ccccc2)[C@@H]1CO	x	-12%	x	x	x	x
COc1ccc(-c2cn3c(n2)CCC3)cc1	0%	-78%	-25%	-27%	1	16µM*
Nc1nc2c(s1)CCc1c-2cnn1-c1ccccc1	u	-72%	13µM*	10µM*	21	7.9µM*
Clc1ccccc1-c1nc(NC2CCNCC2)c2ccccc2n1	-1%[11.4 µM]	-21%	-8%	-17%	x	2%[2.29 µM]
CC(C)n1nnnc1SCC(=O)c1ccc2c(c1)OCCO2	x	x	x	x	7	x
COc1ccc(-c2noc(-c3ccccc3Cl)n2)cc1OC	4%	-62%	-29%	u	2	16µM*
Cc1[nH]n2c(=O)c3c(nc2c1-c1ccc(Cl)cc1)CCC3	3%	-2%	-6%	-7%	u	1%
CC(CC(O)C1OC1(C)C)C1CCC2(C)C3=CCC4C(C)(C)C(=O)CCC4(C)C3CC[C@@]12C (stereo partly specified)	x	-33%	25%	-25%	x	x
Cc1nc(-c2coc3cc(O)c(C)cc3c2=O)cs1	x	x	x	x	1	x
Nc1c(-c2ccc(Cl)cc2)nnn1-c1ccccc1	u	-52%	u	u	9	10µM*
COc1ccc(NC(=O)c2ccco2)cc1NC(=O)c1ccc(C)c(C)c1	-3%	10%[10.9 µM]	-15%	-29%	0	x
